One test deals with AAK1. Set-up: species or system human, MV4-11 + K-562 + COLO205 + SK-N-BE2 + OVCAR-8. Conditions: read-out: apparent Kd, n = 1.
The test system of another test is BMP2K. More on the design: species or system human, MV4-11 + K-562 + COLO205 + SK-N-BE2 + OVCAR-8. The note with it: read-out: apparent Kd, n = 1.
The test system of the next test is CLK1. Set-up: species or system human, MV4-11 + K-562 + COLO205 + SK-N-BE2 + OVCAR-8. Conditions: read-out: apparent Kd, n = 1.
For the next test, the system named is CLK4. More on the design: species or system human, MV4-11 + K-562 + COLO205 + SK-N-BE2 + OVCAR-8. Conditions: read-out: apparent Kd, n = 1.
A further test relates to CSNK2A1;CSNK2A3. More on the design: species or system human, MV4-11 + K-562 + COLO205 + SK-N-BE2 + OVCAR-8. The note with it: read-out: apparent Kd, n = 1.
A further test deals with CSNK2A2. Set-up: species or system human, MV4-11 + K-562 + COLO205 + SK-N-BE2 + OVCAR-8. Conditions: read-out: apparent Kd, n = 1.
The subject of the next test is FLT4. More on the design: species or system human, MV4-11 + K-562 + COLO205 + SK-N-BE2 + OVCAR-8. Conditions: read-out: apparent Kd, n = 1.
In another test the test system is GAK. More on the design: species or system human, MV4-11 + K-562 + COLO205 + SK-N-BE2 + OVCAR-8. The note with it: read-out: apparent Kd, n = 1.
For the next test, the system named is GSK3A. Set-up: species or system human, MV4-11 + K-562 + COLO205 + SK-N-BE2 + OVCAR-8. The note with it: read-out: apparent Kd, n = 1.
A further test deals with GSK3B. Set-up: species or system human, MV4-11 + K-562 + COLO205 + SK-N-BE2 + OVCAR-8. The note with it: read-out: apparent Kd, n = 1.
The next test relates to MELK. More on the design: species or system human, MV4-11 + K-562 + COLO205 + SK-N-BE2 + OVCAR-8. Conditions: read-out: apparent Kd, n = 1.
The test system of another test is NUAK1. More on the design: species or system human, MV4-11 + K-562 + COLO205 + SK-N-BE2 + OVCAR-8. The note with it: read-out: apparent Kd, n = 1.
The test system of another test is PAK4. More on the design: species or system human, MV4-11 + K-562 + COLO205 + SK-N-BE2 + OVCAR-8. Conditions: read-out: apparent Kd, n = 1.
A further test concerns PKN1. Set-up: species or system human, MV4-11 + K-562 + COLO205 + SK-N-BE2 + OVCAR-8. Conditions: read-out: apparent Kd, n = 1.
Test [1] deals with PKN3. Set-up: species or system human, MV4-11 + K-562 + COLO205 + SK-N-BE2 + OVCAR-8. Conditions: read-out: apparent Kd, n = 1.
For the next test, the target named is Q6ZSR9 (human, UniProt Q6ZSR9). More on the design: species or system MV4-11 + K-562 + COLO205 + SK-N-BE2 + OVCAR-8. Conditions: read-out: apparent Kd, n = 1.
Sequence of Q6ZSR9 (Q6ZSR9 whole entry, looked up): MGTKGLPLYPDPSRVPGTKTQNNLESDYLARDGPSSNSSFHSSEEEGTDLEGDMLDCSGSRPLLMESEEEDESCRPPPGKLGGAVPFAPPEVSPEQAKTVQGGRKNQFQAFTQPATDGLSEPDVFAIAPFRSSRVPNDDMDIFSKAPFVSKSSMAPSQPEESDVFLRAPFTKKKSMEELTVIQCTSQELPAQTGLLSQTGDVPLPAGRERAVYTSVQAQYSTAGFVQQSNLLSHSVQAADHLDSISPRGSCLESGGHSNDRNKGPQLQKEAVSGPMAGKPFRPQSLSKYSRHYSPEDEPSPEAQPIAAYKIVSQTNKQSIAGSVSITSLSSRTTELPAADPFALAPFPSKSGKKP
The next test has as its system RET. Set-up: species or system human, MV4-11 + K-562 + COLO205 + SK-N-BE2 + OVCAR-8. Conditions: read-out: apparent Kd, n = 1.
The next test has as its system SIK2. Set-up: species or system human, MV4-11 + K-562 + COLO205 + SK-N-BE2 + OVCAR-8. The note with it: read-out: apparent Kd, n = 1.
For test [2], the system named is PKN3. Conditions: hek293t cells.
The next test concerns PRKAG1. More on the design: species or system human, MV4-11 + K-562 + COLO205 + SK-N-BE2 + OVCAR-8. Conditions: read-out: apparent Kd, n = 1.
The mark [3] stands for this setting: compound concentrations:100 nM and 1000 nM (sheet 'Samples').

pIC50: −log10 of the molar value. Where two headings read alike, the source gives them in different places.
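Throughout, for pIC50: NanoBRET target engagement in HEK293T cells transiently expressing full-length PKN3 with C-terminal NanoLuc, displacement of fluorescent tracer K5 (500 nM), BRET read after 2 h equilibration at 37 °C.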

With `NCCNS(=O)(=O)c1ccc(-c2ccnc3[nH]ccc23)cc1` [GSK977617A], the potency estimated from few doses is 429 nM in the test on AAK1 (setting [3]); 817 nM in the test on BMP2K (setting [3]); 294 nM in the test with CLK1 (setting [3]); 413 nM with CLK4 (setting [3]); 782 nM in the test on CSNK2A1;CSNK2A3 (setting [3]); 766 nM in the test with CSNK2A2 (setting [3]). The potency estimated from few doses with FLT4 (setting [3]) was 1050 nM; with GAK (setting [3]), 280 nM; with GSK3A (setting [3]) it was 257 nM; with GSK3B (setting [3]) it was 361 nM; in the test on MELK (setting [3]), 866 nM; in the test with NUAK1 (setting [3]) it was 1100 nM. The potency estimated from few doses with PAK4 (setting [3]) was 652 nM; in the test on PKN1 (setting [3]) it was 485 nM; with PKN3 [1] (setting [3]), 444 nM; with Q6ZSR9 (setting [3]) it was 450 nM; in the test on RET (setting [3]) it was 569 nM; in the test on SIK2 (setting [3]), 560 nM.

For `CCn1c(-c2nonc2N)nc2c(C#CC(C)(C)O)nc(OC[C@@H](N)c3ccccc3)cc21` [GSK938890A], the potency estimated from few doses in the test with GSK3A (compound concentrations: 100 nM and 1000 nM (sheet 'Samples'), CATDS: 6.6915182583243901E-2) was 404 nM; in the test with GSK3B (compound concentrations: 100 nM and 1000 nM (sheet 'Samples'), CATDS: 6.5310864553074097E-2) it was 446 nM; with PAK4 (compound concentrations: 100 nM and 1000 nM (sheet 'Samples'), CATDS: 0.107853549418886) it was 88.3 nM; in the test with PKN3 [1] (compound concentrations: 100 nM and 1000 nM (sheet 'Samples'), CATDS: 0.20749541918588199), 23.6 nM. Besides, the pIC50 in the test with PKN3 [2] (read-out: Average, SD, n = 4) is 7.01; in the test on PKN3 [2] (read-out: Rep 1), 6.51; in the test on PKN3 [2] (read-out: Rep 2) it was 7.51; in the test on PKN3 [2] (read-out: Rep 3), 7.55; in the test on PKN3 [2] (read-out: Rep 4), 7.65.

For the compound `O=C1NC(=O)/C(=C/c2ccc3ncccc3c2)S1` [RO4603632-000], the potency estimated from few doses in the test with CSNK2A1;CSNK2A3 (compound concentrations: 100 nM and 1000 nM (sheet 'Samples'), CATDS: 0.36519548051145401) was 279 nM; in the test with CSNK2A2 (compound concentrations: 100 nM and 1000 nM (sheet 'Samples'), CATDS: 0.36768987461520503), 276 nM.

As for `CCOc1nccc2c1nc(-c1nonc1N)n2CC` [SB-737198], the potency estimated from few doses in the test with PKN3 [1] (compound concentrations: 100 nM and 1000 nM (sheet 'Samples'), CATDS: 0.243522946677111) is 869 nM; with SIK2 (compound concentrations: 100 nM and 1000 nM (sheet 'Samples'), CATDS: 0.197359346007206), 1500 nM. Also, the pIC50 with PKN3 [2] (read-out: Average, n = 4) was < 4.30; with PKN3 [2] (read-out: Rep 1), < 4.30; with PKN3 [2] (read-out: Rep 2), < 4.30; in the test with PKN3 [2] (read-out: Rep 3), < 4.30; with PKN3 [2] (read-out: Rep 4) it was < 4.30.

As to `Cl.Cl.NCC(C(=O)Nc1cc(Br)c(-c2ccnc3[nH]ccc23)s1)c1ccccc1.NCC(C(=O)Nc1cc(Br)c(-c2ccnc3[nH]ccc23)s1)c1ccccc1` (stereo not drawn) [GSK1269851A], the potency estimated from few doses in the test with AAK1 (setting [3]) was 84.4 nM; in the test on BMP2K (setting [3]), 126 nM; in the test with CLK1 (setting [3]), 449 nM; in the test on CLK4 (setting [3]), 1070 nM; in the test with CSNK2A1;CSNK2A3 (setting [3]) it was 861 nM; in the test on CSNK2A2 (setting [3]), 1130 nM. For the same compound, the potency estimated from few doses was 1230 nM in the test on FLT4 (setting [3]); 63 nM in the test on GAK (setting [3]); 109 nM with GSK3A (setting [3]); 417 nM in the test with GSK3B (setting [3]); 2320 nM in the test with MELK (setting [3]); 1200 nM in the test on NUAK1 (setting [3]). The potency estimated from few doses in the test on PAK4 (setting [3]) was 736 nM; in the test on PKN1 (setting [3]) it was 1330 nM; in the test with PKN3 [1] (setting [3]) it was 863 nM; in the test on PRKAG1 (setting [3]), 416 nM; in the test with Q6ZSR9 (setting [3]), 54.4 nM; in the test on RET (setting [3]), 539 nM. For the same compound, in the test on SIK2 (setting [3]), the potency estimated from few doses was 751 nM.

As for `O=C1N=C(Nc2ccccc2)S/C1=C\c1ccc2ncccc2c1` [RO4493940-000], the potency estimated from few doses with CSNK2A1;CSNK2A3 (compound concentrations: 100 nM and 1000 nM (sheet 'Samples'), CATDS: 0.36155727747203598) was 291 nM; in the test with CSNK2A2 (compound concentrations: 100 nM and 1000 nM (sheet 'Samples'), CATDS: 0.44448936869789302), 203 nM.

Regarding `CN1C[C@@H]2Cn3c(c(C4=C(c5cn(C)c6ccccc56)C(=O)NC4=O)c4ccccc43)C[C@H]2C1.Cl` [RO0320234-001], the potency estimated from few doses in the test on AAK1 (setting [3]) was 403 nM; in the test on BMP2K (setting [3]) it was 933 nM; in the test on CLK1 (setting [3]) it was 162 nM; in the test with CLK4 (setting [3]), 500 nM; with CSNK2A1;CSNK2A3 (setting [3]), 836 nM; with CSNK2A2 (setting [3]), 784 nM. Besides, the potency estimated from few doses in the test on FLT4 (setting [3]) was 878 nM; with GAK (setting [3]), 186 nM; in the test with GSK3A (setting [3]), 99 nM; in the test on GSK3B (setting [3]), 50.7 nM; with PAK4 (setting [3]), 558 nM; in the test on PKN1 (setting [3]) it was 1970 nM. The potency estimated from few doses was 1500 nM with PKN3 [1] (setting [3]); 352 nM in the test on PRKAG1 (setting [3]); 533 nM with Q6ZSR9 (setting [3]); 371 nM in the test with RET (setting [3]); 230 nM in the test with SIK2 (setting [3]).

Regarding `O=C1N=C(NCCc2ccc(Cl)cc2)S/C1=C\c1ccc2ncccc2c1` [RO4498479-000], the potency estimated from few doses was 257 nM in the test with AAK1 (compound concentrations: 100 nM and 1000 nM (sheet 'Samples'), CATDS: 1.47357709485617E-2); 487 nM in the test with BMP2K (compound concentrations: 100 nM and 1000 nM (sheet 'Samples'), CATDS: 1.0596911535971001E-2); 123 nM in the test with CLK1 (compound concentrations: 100 nM and 1000 nM (sheet 'Samples'), CATDS: 2.3801432407155699E-2); 447 nM in the test on CLK4 (compound concentrations: 100 nM and 1000 nM (sheet 'Samples'), CATDS: 1.10234043350519E-2); 216 nM in the test on CSNK2A1;CSNK2A3 (compound concentrations: 100 nM and 1000 nM (sheet 'Samples'), CATDS: 1.63252209283915E-2); 224 nM in the test on CSNK2A2 (compound concentrations: 100 nM and 1000 nM (sheet 'Samples'), CATDS: 1.5998355653452E-2). The potency estimated from few doses with FLT4 (compound concentrations: 100 nM and 1000 nM (sheet 'Samples'), CATDS: 1.0631245795833501E-2) is 483 nM; in the test with GAK (compound concentrations: 100 nM and 1000 nM (sheet 'Samples'), CATDS: 1.9710228455472299E-2), 161 nM; with GSK3A (compound concentrations: 100 nM and 1000 nM (sheet 'Samples'), CATDS: 2.3758867869594399E-2) it was 123 nM; with GSK3B (compound concentrations: 100 nM and 1000 nM (sheet 'Samples'), CATDS: 1.7085262625281698E-2), 201 nM; in the test on MELK (compound concentrations: 100 nM and 1000 nM (sheet 'Samples'), CATDS: 8.0269577096188198E-3) it was 1000 nM; in the test with NUAK1 (compound concentrations: 100 nM and 1000 nM (sheet 'Samples'), CATDS: 8.4437303302316406E-3), 860 nM. The potency estimated from few doses was 375 nM with PAK4 (compound concentrations: 100 nM and 1000 nM (sheet 'Samples'), CATDS: 1.2005445098745401E-2); 713 nM in the test with PKN1 (compound concentrations: 100 nM and 1000 nM (sheet 'Samples'), CATDS: 9.0371010763674806E-3); 431 nM in the test with PKN3 [1] (compound concentrations: 100 nM and 1000 nM (sheet 'Samples'), CATDS: 1.12150497096419E-2); 312 nM in the test on PRKAG1 (compound concentrations: 100 nM and 1000 nM (sheet 'Samples'), CATDS: 1.32160889121976E-2); 282 nM in the test with Q6ZSR9 (compound concentrations: 100 nM and 1000 nM (sheet 'Samples'), CATDS: 1.3986845405836199E-2); 278 nM in the test on RET (compound concentrations: 100 nM and 1000 nM (sheet 'Samples'), CATDS: 1.4080551975431E-2). In the test on SIK2 (compound concentrations: 100 nM and 1000 nM (sheet 'Samples'), CATDS: 1.14849273453617E-2), the potency estimated from few doses was 410 nM.

The values are drawn from paper PMC11062922 (Nature Chemical Biology, 2023).
